Rows were chosen to be rich in hits. Some 10% of all compounds tested hit in one or more screens of this group.
GPT2 inh: Primary qHTS assay for inhibitors of Glutamate pyruvate transaminase 2 (GPT2); Alanine aminotransferase 2 (Homo sapiens), Q8TD30; Recombinant GPT2, coupled pyruvate oxidase/HRP Amplex Red fluorescence; Potency, µM (top dose mostly 57.7 µM), inactives show at the top dose activity change, negative = inhibition, usual class: inhibitors; actives 0.25% (n = 100,000); AID 1671188, 2021; further: nearly all actives have a fitted effect of over 60% in size
Target sequence (Q8TD30 whole entry, looked up): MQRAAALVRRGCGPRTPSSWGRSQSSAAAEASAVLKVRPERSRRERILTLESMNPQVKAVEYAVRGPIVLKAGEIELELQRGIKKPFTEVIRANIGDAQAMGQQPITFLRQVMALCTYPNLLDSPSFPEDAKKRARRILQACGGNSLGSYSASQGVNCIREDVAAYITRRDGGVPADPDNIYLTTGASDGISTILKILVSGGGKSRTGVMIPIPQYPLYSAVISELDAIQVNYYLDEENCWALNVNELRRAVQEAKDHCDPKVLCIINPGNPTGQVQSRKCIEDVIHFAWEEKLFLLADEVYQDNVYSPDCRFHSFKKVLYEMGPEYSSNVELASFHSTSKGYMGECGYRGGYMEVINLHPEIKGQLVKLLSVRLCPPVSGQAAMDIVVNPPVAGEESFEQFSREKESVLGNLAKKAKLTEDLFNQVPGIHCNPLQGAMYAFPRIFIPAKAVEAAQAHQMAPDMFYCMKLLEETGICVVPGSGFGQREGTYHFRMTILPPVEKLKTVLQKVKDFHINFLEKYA
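Inhibition is scored from Amplex Red fluorescence generated when pyruvate oxidase and HRP act on pyruvate released by GPT2. Reactions contain 10ng/uL enzyme, 250uM a-KG and 2mM L-alanine and run 30 min at room temperature.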
HEK cytotox: Cytotoxic Profiling in HEK 293 Cell Line of Diverse Libraries Using Quantitative High-Throughput Screening | HEK 293 viability, ATP luminescence (CellTiter-Glo), 48-72 h | Potency, µM (series often up to 115 µM), without a hit: at the highest dose activity change, negative = cytotoxicity, most hits filed as inhibitors | actives 6.6% (n = 94,000) | AID 1345083, 2018; further: nearly all actives have a fitted effect of over 60% in size
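qHTS cytotoxicity; HEK 293, 250 cells/well; compound pinned; 48 or 72 hr, 37 degree Celsius, 5% CO2, 95% humidity; CellTiter-Glo, 10 min RT; luminescence (ATP).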
FLuc inh: Firefly luciferase inhibition profiling of diverse chemical library using quantitative high-throughput screening; Luciferin 4-monooxygenase (Photinus pyralis), P08659; purified P. pyralis luciferase, luminescence, biochemical; Potency, µM (highest dose often 115 µM), usual class: inhibitors; actives 2.5% (n = 76,000); AID 1347043, 2019; further: nearly all actives have a fitted effect of over 65% in size
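Cell-free enzyme assay, 10nM P. pyralis luciferase, luciferin and ATP each at 10uM. Inhibition profiled over a 6-point titration, read as luminescence.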
NIH3T3 tox: Cytotoxic Profiling in NIH 3T3 Cell Line of Diverse Libraries Using Quantitative High-Throughput Screening; NIH 3T3 viability, CellTiter-Glo ATP luminescence, 48-72 h; Potency, µM (doses to about 96.7 µM), without a hit: at the highest dose activity change, negative = cytotoxicity, most hits filed as inhibitors; actives 4.3% (n = 94,000); AID 1345082, 2018; further: nearly all actives have a fitted effect of over 55% in size
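Cytotoxicity was measured by CellTiter-Glo ATP luminescence after 48 or 72 h compound exposure at 37 °C. Mouse NIH 3T3 fibroblasts were seeded at 400 cells/well and dosed by 23 nL pin transfer.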
NPR1 antag: Natriuretic polypeptide receptor (hNpr1) antagonism - Primary qHTS; Atrial natriuretic peptide receptor 1 (Homo sapiens), P16066; HEK293 hNpr1 GloSensor cGMP, ANP-stimulated luminescence; Potency, µM (series often up to 46.3 µM), for the others: at the top dose activity change, negative = inhibition, usual class: inhibitors; actives 1.6% (n = 76,000); calls by dose curve; further: nearly all actives have a fitted effect of over 60% in size
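Compound pre-incubated 30 min at room temperature on GloSensor-loaded HEK293 cells stably carrying hNpr1 and the pGS-40F cGMP biosensor. Stimulation uses hNppA at 0.1 nM final; luminescence is taken at baseline and 20 min post-agonist.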
* marks the source's active call; other numbers are inactive results; i = inactive; ? = inconclusive; nt = no result given; [ ] = remark or other dose. Unless noted, the call rests on the fitted dose curve; in most records, active means well fitted curve in the direction sought with a large enough effect; inconclusive means small, poorly fitted or top-dose-only effect, or another doubt; inactive means no such curve, though single readings can be large; an effect the other way counts as inactive or inconclusive. On the % scale 0 is the no-effect control and ±100 the full control effect; potency means the concentration at half of the fitted maximal effect.

SMILES	GPT2 inh	HEK cytotox	FLuc inh	NIH3T3 tox	NPR1 antag
O=C1CC2(CCN(Cc3ccccc3)CC2)Oc2ccccc2N1c1ccccc1	3%	?	i	-24%	3%
CN(Cc1ccc(-c2ccccc2)cc1)C(=O)Cc1cccc(Cl)c1	i	63µM*	?	?	?
COc1ccc(-c2ccnc3nc(CCc4ccc(OC)c(OC)c4)nn23)c(F)c1	-3%	45µM*	i	-29%	-19%
Cc1ccccc1N1CCN(C(=O)c2ccc(Cn3ccn4nc5c(c4c3=O)CCCC5)cc2)CC1	1%	20µM*	i	?	-28%
CC(=O)Nc1ccc(-c2nnc3n2CCN(C(=O)c2ccccc2F)C3)cc1	nt	5%	nt	i	nt
CC1=C[C@@H](CNC(=O)CC(C)(C)CC(=O)O)[C@H](C(C)C)C[C@H]1Cc1nc2c(C)cccc2[nH]1	?	-10%	i	-18%	2%
Cc1noc2c(N(C)C)cc(-c3ccc(Cl)cc3)nc12	?	?	i	?	2%[70.6 µM]
Cc1cc(C)n(Cc2c(C(=O)NCC3Cn4cccc4C(=O)N3C)noc2C)n1 (centres undefined)	i	-11%	i	-11%	-9%
O=C(C1CCOC1)N1CC(Oc2ccc(-c3nc(-c4ccccc4)no3)cc2)C1 (centres undefined)	4%	?	14µM*	?	3.2µM*
Cc1ccc(Nc2ncncc2-c2nc(-c3ccccc3)no2)c(Cl)c1	-4%	-15%	i	-13%	-11%
CCc1nc2c(c(-c3ccc(OC)cc3)n1)CN(C(=O)c1ccc3c(c1)OCO3)CC2	i	-7%	nt	40µM*	nt
COc1ccc(CN2CC3(CCN(C(=O)c4cc(-c5ccc(F)cc5)n[nH]4)CC3)C2=O)cc1	-2%	89µM*	i	?	-15%
COCCN1CCNc2cc(-c3ccc(Oc4ccccc4)cc3)ncc2C1	-15%[88.5 µM]	50µM*	28µM*	45µM*	?
COc1ccccc1CNC[C@@H]1C=C(C)[C@H](Cc2nc3c(C)cccc3[nH]2)C[C@H]1C(C)C	-9%[88.5 µM]	?	i	25µM*	?
Cn1cccc1C(=O)N1CC(Oc2cccc(-c3nc(-c4ccccc4)no3)c2)C1	i	45µM*	?	?	-5%
Cc1ccc(CC2CCOC3(CCN(C(=O)c4cccs4)CC3)C2)cc1 (centres undefined)	-16%	45µM*	i	?	?
CCOC(=O)C1(Cc2cccc(C(F)(F)F)c2)CCN(Cc2cn(CC)nc2C)CC1	1%	20µM*	i	?	?
O=C(Nc1cccc(Cl)c1)c1cc2n(n1)CC(c1ccc3c(c1)OCO3)OC2 (centres undefined)	i	?	i	?	-28%
O=C(Cc1cccc(C(F)(F)F)c1)N1CCCc2ncc(C(=O)N3CCCC[C@@H]3Cc3ccccc3)cc21	-15%	79µM*	i	?	-4%
O=C(C1CCCC1)N1CCC2(CC1)CC(c1cccc(C(F)(F)F)c1)=NO2	nt	45µM*	nt	?	nt
COc1ccc2[nH]cc(CCNC(=O)C3Cn4cccc4C(=O)N3Cc3cccnc3)c2c1 (centres undefined)	i	89µM*	i	?	-1%
CN1CCC(OCCCn2cnc3cn(C)nc3c2=O)CC1	i[11.5 µM]	2%	i	-1%	-1%
COc1cccc(-c2cn3cc(C(=O)NCc4ccccc4Cl)nc3s2)c1	-3%	?	nt	?	nt
Cc1noc2c(Nc3ccc(N4CCOCC4)cc3)cc(-c3cccs3)nc12	?	?	i	?	-18%[70.6 µM]
O=C(Cc1cccc(F)c1)N1CCC(n2cc(-c3nc(-c4ccccc4)no3)nn2)C1 (centres undefined)	i	?	?	?	-20%
SMILES	GPT2 inh	HEK cytotox	FLuc inh	NIH3T3 tox	NPR1 antag
CCN1CCN(CCNC(=O)c2cc(-c3ccc(Cl)cc3)cn2C)CC1	i	25µM*	i	?	-1%
Cc1noc([C@H]2CCN(Cc3cccs3)C[C@H]2NC(=O)C2CC2)n1	i	-12%	i	-16%	0%
Cn1cnc2cc(-c3ccc(F)cc3)cc(C(=O)NCC3CCOCC3)c21	i	-1%[172 µM]	?	?	-9%[70.6 µM]
COCCc1noc([C@@H]2CC(F)(F)CN2C(=O)c2cnc(C)cn2)n1	-2%	-10%	i	-9%	-1%
COc1ccc(C(=O)N[C@H]2C[C@@H](c3nc(-c4ccccc4)no3)N(C)C2)cc1	-5%[88.5 µM]	?	i	?	-4%[70.6 µM]
CN1CCN(C(=O)CC2CCCN(c3cnn(CC4CC4)c(=O)c3)C2)CC1 (centres undefined)	i	11%	i	-6%	3%
CC(=O)NC1(C)CCCN(Cc2cccc(-c3ccc4c(ccn4C)c3)c2)C1 (centres undefined)	i	56µM*	?	79µM*	?
O=C(c1ccccc1F)N1CCC2(C1)C(=O)N(CCc1ccccc1)c1ccccc12 (centres undefined)	-8%	40µM*	i	?	19%
COc1ccc(CN2CCc3nc(C(=O)NCc4ccncc4)oc3CC2)cc1	-9%[88.5 µM]	?	i	?	?
COc1ccc(-c2ccc(C(=O)N(C)c3ccccc3)cc2)nn1	nt	22µM*	nt	13µM*	nt
COc1ccc(-c2cc3c(=O)n(CCNC(=O)c4cccc(OC)c4OC)ccn3n2)cc1	2%	35µM*	6.3µM*	?	-15%
Cc1ccccc1Nc1n[nH]c(C(O)c2ccc3c(c2)CCO3)n1 (centres undefined)	?	?	i	?	-5%[70.6 µM]
COc1ccc(NC(=O)CN2C(=O)NC3(CCCCC3)C2=O)cc1OC	-4%	-5%	i	-4%	2%
Cc1cnc(CC2CCN(C(=O)CC3CCCC3)CC2)n1Cc1ccc(F)cc1	i	?	i	?	-1%
CCOc1ccccc1C(=O)N1CCC[C@H]1c1nc(-c2ccc(F)cc2)no1	i	35µM*	i	?	-1%
